Experimental findings from PubChem BioAssay AID504333 (National Center for Advancing Translational Sciences (NCATS), 2011) are described below.

Hit rate of the full screen: of about 360,000 compounds, about 16,000 (4.4%) were called active. Another 9% or so got no clear call; they are omitted. Calls follow the shape of the dose curve; as a rule, active = well fitted inhibition curve with a large enough effect; inconclusive = small, poorly fitted or top-dose-only effect; inactive = no such curve, though single readings can be large or run the other way. Many of the other results were omitted from the sample, so actives are more common in it than they were.
% is scaled to controls: 0 for no effect and ±100 for the full control effect; potency is read from the fitted curve at half-maximal effect.

The target of the assay is Bromodomain adjacent to zinc finger domain protein 2B (Homo sapiens) (UniProt Q9UIF8). In words: qHTS Assay for Inhibitors of BAZ2B. Also: nearly all actives have a fitted effect of over 60% in size. The note with it: AlphaScreen BAZ2B-H3K14Ac peptide displacement; series mostly up to 114 µM; activity change, negative = inhibition: at the top concentration. In a few lines: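 BAZ2B 50 nM plus b-H3(5-23)K14Ac 50 nM, PBS pH 7.4/0.01% Tween-20, 30 min RT; compound added (max 110 uM), 30 min RT; streptavidin donor/Ni-chelate acceptor beads 10 ug/mL final, 20 min dark; AlphaScreen read.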
Chain of Bromodomain adjacent to zinc finger domain protein 2B (Homo sapiens) (Q9UIF8 whole entry, looked up, the tested form may be a part): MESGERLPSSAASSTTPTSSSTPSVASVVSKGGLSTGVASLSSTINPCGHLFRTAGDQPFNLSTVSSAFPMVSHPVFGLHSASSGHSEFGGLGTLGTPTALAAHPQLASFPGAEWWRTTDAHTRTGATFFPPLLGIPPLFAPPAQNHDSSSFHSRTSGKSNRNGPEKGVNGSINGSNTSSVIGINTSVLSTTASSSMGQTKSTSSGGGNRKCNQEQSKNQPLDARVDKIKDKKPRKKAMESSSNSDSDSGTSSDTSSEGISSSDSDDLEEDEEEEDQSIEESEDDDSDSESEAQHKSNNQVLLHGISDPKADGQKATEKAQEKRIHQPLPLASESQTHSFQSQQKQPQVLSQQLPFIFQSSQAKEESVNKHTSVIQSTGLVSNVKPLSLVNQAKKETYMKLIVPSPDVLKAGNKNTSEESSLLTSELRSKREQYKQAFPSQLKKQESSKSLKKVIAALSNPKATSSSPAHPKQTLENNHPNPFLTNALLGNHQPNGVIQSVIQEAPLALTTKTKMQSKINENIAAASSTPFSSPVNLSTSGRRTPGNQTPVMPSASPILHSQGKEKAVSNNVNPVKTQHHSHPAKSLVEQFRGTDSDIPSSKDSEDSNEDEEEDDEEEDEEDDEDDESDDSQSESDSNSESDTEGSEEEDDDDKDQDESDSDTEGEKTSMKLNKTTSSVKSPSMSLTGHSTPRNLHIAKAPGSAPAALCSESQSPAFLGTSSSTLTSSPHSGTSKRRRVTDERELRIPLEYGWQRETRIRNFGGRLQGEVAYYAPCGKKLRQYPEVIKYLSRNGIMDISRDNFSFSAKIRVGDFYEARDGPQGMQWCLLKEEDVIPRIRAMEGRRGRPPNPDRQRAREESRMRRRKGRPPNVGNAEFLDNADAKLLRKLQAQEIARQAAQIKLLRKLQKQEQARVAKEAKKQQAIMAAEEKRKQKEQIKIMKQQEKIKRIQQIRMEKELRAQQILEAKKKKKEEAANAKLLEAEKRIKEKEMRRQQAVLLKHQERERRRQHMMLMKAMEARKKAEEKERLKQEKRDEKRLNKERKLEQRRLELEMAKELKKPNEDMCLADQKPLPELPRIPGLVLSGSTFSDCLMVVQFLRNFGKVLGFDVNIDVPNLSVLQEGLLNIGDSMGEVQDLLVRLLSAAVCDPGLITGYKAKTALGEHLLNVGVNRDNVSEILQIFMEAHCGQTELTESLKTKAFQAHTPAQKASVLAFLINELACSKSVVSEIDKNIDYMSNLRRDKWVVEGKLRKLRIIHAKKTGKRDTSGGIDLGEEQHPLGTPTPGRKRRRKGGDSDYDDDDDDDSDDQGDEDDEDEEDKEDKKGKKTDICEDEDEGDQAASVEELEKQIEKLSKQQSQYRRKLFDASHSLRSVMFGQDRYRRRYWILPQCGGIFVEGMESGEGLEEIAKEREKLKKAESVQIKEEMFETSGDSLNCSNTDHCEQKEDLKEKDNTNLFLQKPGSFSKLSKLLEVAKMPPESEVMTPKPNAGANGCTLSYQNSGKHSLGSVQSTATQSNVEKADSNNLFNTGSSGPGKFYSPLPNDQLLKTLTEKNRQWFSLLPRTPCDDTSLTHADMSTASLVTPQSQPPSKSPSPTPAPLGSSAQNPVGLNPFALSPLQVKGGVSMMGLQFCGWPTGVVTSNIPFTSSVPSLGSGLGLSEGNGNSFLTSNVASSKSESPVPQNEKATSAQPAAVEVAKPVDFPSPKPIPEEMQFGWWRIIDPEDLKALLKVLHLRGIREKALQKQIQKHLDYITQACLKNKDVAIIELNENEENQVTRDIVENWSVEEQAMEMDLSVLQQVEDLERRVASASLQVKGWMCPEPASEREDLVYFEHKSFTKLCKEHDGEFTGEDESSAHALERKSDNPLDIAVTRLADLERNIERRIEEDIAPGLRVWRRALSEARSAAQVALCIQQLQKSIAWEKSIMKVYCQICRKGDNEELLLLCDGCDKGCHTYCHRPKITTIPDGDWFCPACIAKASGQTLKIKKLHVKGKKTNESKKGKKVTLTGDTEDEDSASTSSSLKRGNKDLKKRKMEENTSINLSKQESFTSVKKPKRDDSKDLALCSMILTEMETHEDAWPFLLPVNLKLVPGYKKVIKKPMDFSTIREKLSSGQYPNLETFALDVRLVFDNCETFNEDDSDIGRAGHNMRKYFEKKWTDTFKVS
(In general: In qHTS, concentration-response curves come from the screen itself.)
For `Cc1cccc(CNC(=O)c2cnc3sc(N4CCCCC4)nn3c2=O)c1`, the “activity change, negative = inhibition” value was 11.1% (inactive).
Still for that read-out and setting: for `O=C(NCCCn1ccnc1)c1ccccc1F` the value was 5.41% (inactive).
On the same count and under the same terms, for `CCOC(=O)c1ccc[n+](CC(=O)Nc2ccccc2OC(F)F)c1` the value was -1.09% (inactive).
Take `COC(=O)COc1ccc2c(c1C)O/C(=C\c1ccco1)C2=O`: the Potency was 50.1 µM (active).
Regarding `COc1ccccc1NC(=O)c1oc2ccccc2c1NC(=O)C(C)C`, the “activity change, negative = inhibition” value is 0.844% (inactive).
On the same count and under the same terms, as for `CC(=O)Nc1nc(C)c(-c2csc(Nc3ccc(S(N)(=O)=O)cc3)n2)s1`, the figure is -12.2% (inactive).
On the same count and under the same terms, as for `CCn1c2c(c(=O)n3ncc(C(=O)N4CCN(c5ccccc5)CC4)c13)CN(Cc1ccc(OC)cc1)CC2`, the figure is -4.6% (inactive); as for `CC(=O)N1CCN(CC(c2ccccc2)c2ccccc2)CC1`, -23.7% (inactive).
In the case of `Cc1ccc(NC(=O)CCC(=O)N/N=C/c2ccco2)c(C)c1`, the “activity change, negative = inhibition” value was -32.8% (inactive).
Still for that read-out and setting: as for `COc1c(Cl)cc(C(=O)N(Cc2ccccc2F)C2CCS(=O)(=O)C2)cc1Cl` (centres undefined), the figure is -9.74% (inactive).
Still for that read-out and setting: for `CCOc1ccccc1CNS(=O)(=O)c1cc(-c2cc(C)no2)ccc1C` the value was 0.315% (inactive).
Consider `CC1Cc2cc(S(=O)(=O)CCC(=O)NCc3ccc(Cl)cc3)ccc2N1C(=O)C1CC1` (centres undefined), for which the “activity change, negative = inhibition” value was -0.78% (inactive).
With `CCOc1cccc(NC(=O)c2ccc(F)c(S(=O)(=O)N(CC)c3cccc(C)c3)c2)c1`, the “activity change, negative = inhibition” value is 8.6% (inactive).
On to `CC1=Nc2cc(C(=O)NCc3ccc(C)cc3)ccc2Sc2ccc(Cl)cc21`, for which the “activity change, negative = inhibition” value was -12.7% (inactive).
The same measure, in the same setting: as for `Cc1ccc2oc3c(c(=O)c2c1)C(c1ccc(O)cc1)N(Cc1ccc2c(c1)OCO2)C3=O` (centres undefined), the figure is -0.588% (inactive).
With `COc1cccc(NC(=O)CSC2=Nc3ccccc3C3=NC(CC(=O)NC4CCCCC4)C(=O)N23)c1` (centres undefined), the “activity change, negative = inhibition” value was -0.823% (inactive).
`CCc1nnc(NC(=O)Cc2cccs2)s1`: the “activity change, negative = inhibition” value is -9.54% (inactive).
Take `COc1ccc(-n2c(SCC(=O)Nc3sc4c(c3C#N)CCCC4)nnc2-c2ccc(O)cc2)cc1`: the Potency was 79.4 µM (active).
For `Cc1ccc(Nc2nc(-c3sc(NC(=O)c4ccccc4)nc3C)cs2)cc1`, the Potency is 50.1 µM (active).
`Cc1ccc(NS(=O)(=O)c2ccc(N/N=C/c3ccccc3OCC(=O)O)c([N+](=O)[O-])c2)c(C)c1`: the Potency was 7.94 µM (active).
As to `Cc1ccccc1Nc1nc(-c2cccnc2)cs1`, the Potency is 39.8 µM (active).
For the compound `CCCCN=C1C([N+](=O)[O-])=CC=C2C1=NC1(CCCCC1)N2O`, the Potency was 2.24 µM (active).
Consider `CC(C)Oc1ccc(NC(=O)c2cc3ccccc3o2)cc1`, for which the “activity change, negative = inhibition” value was -17.6% (inactive).
On the same count and under the same terms, for `Cc1onc(C(=O)NN)c1-c1csc(COc2ccccc2)n1` the value was 1.98% (inactive); for `COc1ccc(N2CCN(C(=O)CSCc3nc(-c4ccccc4Cl)oc3C)CC2)cc1`, 4.75% (inactive).
As for `O=C(Nc1ccc(F)cc1F)c1cnn(-c2ccc(F)cc2)c1-n1cccc1`, the “activity change, negative = inhibition” value was 1.35% (inactive).
On the same count and under the same terms, as for `O=C(CCc1ccccc1)NCc1ccc2c(c1)CCN2C(=O)c1ccccc1`, the figure is 0.443% (inactive).
Regarding `CC(=O)Nc1ccc(NC(=O)c2cc3sccc3n2Cc2ccc(F)cc2)cc1`, the “activity change, negative = inhibition” value was -11.3% (inactive).
Still for that read-out and setting: as for `COc1ccc(NC(=O)CSc2nc(N)c(-c3ccccc3)c(=O)[nH]2)cc1`, the figure is 0.717% (inactive).
